The target of experiment [1] is Aryl hydrocarbon receptor (Homo sapiens) (UniProt P35869). Kind of experiment: qHTS assay to identify small molecule that activate the aryl hydrocarbon receptor (AhR) signaling pathway (AID 743085). Also: nearly all actives have a fitted effect of over 15% in size. Also: potency is read from the fitted curve at half-maximal effect.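 As to activation: HG2L7.5c1 human HepG2 liver cells with stably integrated DRE-driven firefly reporter; series mostly up to about 70 µM.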 A digest of the protocol:
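AhR agonist activity is inferred from enhanced light output of a DRE-controlled firefly luciferase reporter in HepG2 cells, measured with ONE-Glo following 24 h treatment at 37C.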
(In general: Quantitative high-throughput screening tests each substance at several concentrations.)

Experiment [2] can be described thus: qHTS assay to identify small molecule that activate the aryl hydrocarbon receptor (AhR) signaling pathway - cell viability counter screen (AID 743086).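 Also: HepG2 liver cells carrying the AhR DRE luciferase reporter; series mostly up to about 70 µM; nearly all actives have a fitted effect of over 45% in size.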 The procedure, abridged:
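HepG2-AhR-luc (HG2L7.5c1) cells, 4000/well, were preincubated 5 h at 37C, exposed to compound in qHTS format for 24 hr at 37C, then given CellTiter-Fluor for 30 min; viability was read as fluorescence in the reporter wells.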

The target in experiment [3] is Peroxisome proliferator-activated receptor gamma (Homo sapiens) (UniProt P37231). Kind of experiment: qHTS assay to identify small molecule agonists of the peroxisome proliferator-activated receptor gamma (PPARg) signaling pathway (AID 743094; active = well fitted activation curve with a large enough effect in the signal ratio in the repeat runs, not every such curve was filed as active; the % refers to the signal ratio). A digest of the protocol:
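GeneBLAzer PPARg UAS-bla HEK293H cells carrying a stably integrated beta-lactamase reporter were pre-incubated 5 h at 37C, then exposed to compounds in DMSO for 17 h at 37C; LiveBLAzer B/G FRET substrate was added for 1 h at room temperature and fluorescence read.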

The target is the same in experiment [4]. Kind of experiment: qHTS assay to identify small molecule antagonists of the peroxisome proliferator-activated receptor gamma (PPARg) signaling pathway (AID 743191; calls by dose curve; also: series mostly up to about 63 µM; nearly all actives have a fitted effect of over 30% in size). The procedure, abridged:
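GeneBLAzer PPARg UAS-bla HEK293H cells carrying a UAS-driven beta-lactamase reporter were plated at 3000 cells/well, preincubated 5 h at 37C, then given compound for 17 h at 37C; LiveBLAzer B/G FRET substrate was read after 1 h at room temperature.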

The nature of experiment [5]: qHTS assay to identify small molecule antagonists of the peroxisome proliferator-activated receptor gamma (PPARg) signaling pathway - cell viability counter screen (AID 743194). Also: nearly all actives have a fitted effect of over 55% in size. A digest of the protocol:
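PPARg-UAS-bla HEK293H cells were plated, rested 5 h at 37 C, then treated with compounds plus rosiglitazone (50 nM final) for 17 h at 37 C; viability was then read by CellTiter-Glo luminescence after 30 min at room temperature.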

Experiment [6] is described as follows: qHTS assay for small molecule agonists of the antioxidant response element (ARE) signaling pathway - cell viability counter screen (AID 743203; calls by dose curve; also: nearly all actives have a fitted effect of over 55% in size). A digest of the protocol: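 CellSensor ARE-bla HepG2 cells, 2,000 per well, rested 5 hrs at 37C/5% CO2, then exposed to compound in DMSO for 16 hrs; viability read as CellTiter-Glo luminescence after 30 min at room temperature, in the reporter wells.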

Experiment [7] can be described thus: qHTS assay for small molecule activators of the heat shock response signaling pathway - cell viability counter screen (AID 743209). Also: nearly all actives have a fitted effect of over 50% in size. The procedure, abridged: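 CellSensor HSE-bla HeLa cells, plated overnight at 37 C/5% CO2, were exposed to compounds in DMSO for 5 h at 37 C. Viability was then read in the same wells by CellTiter-Glo luminescence after 30 min at room temperature.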

Experiment [8] is described as follows: qHTS assay to identify small molecule agonists of the peroxisome proliferator-activated receptor delta (PPARd) signaling pathway - cell viability counter screen (AID 743211). Also: nearly all actives have a fitted effect of over 55% in size. A digest of the protocol:
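qHTS cell viability: PPARd-bla HEK293H; 17 h cpd, 37C; CellTiter-Glo, luminescence at 30 min RT.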

The nature of experiment [9]: qHTS assay to identify small molecule agonists of the farnesoid-X-receptor (FXR) signaling pathway - cell viability counter screen (AID 743218). Also: nearly all actives have a fitted effect of over 45% in size. A digest of the protocol: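 FXR-UAS-bla HEK 293T cells, plated 5 h at 37 C, were exposed to compounds for 16 h at 37 C. CellTiter-Glo was then added to the same wells as the bla readout; luminescence read after 30 min at room temperature.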

Experiment [10] in a line: qHTS assay to identify small molecule antagonists of the farnesoid-X-receptor (FXR) signaling pathway - cell viability counter screen (AID 743221; active = well fitted cell-killing curve with a large enough effect in the repeat runs, not every such curve was filed as active; also: nearly all actives have a fitted effect of over 50% in size). A digest of the protocol:
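After a 5 h settling period, FXR-bla HEK 293T cells receive compound and chenodeoxycholic acid (50 uM final) and incubate 16 h at 37 C; CellTiter-Glo luminescence, read after 30 min at room temperature, reports cell viability.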

The target of experiment [11] is Vitamin D3 receptor (Homo sapiens) (UniProt P11473). Kind of experiment: qHTS assay to identify small molecule agonists of the vitamin D receptor (VDR) signaling pathway (AID 743222; calls by dose curve). The procedure, abridged: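 VDR-bla cells were plated 4 h at 37C/5% CO2, then exposed to compounds in DMSO for 16 h. After LiveBLAzer B/G FRET substrate addition and 2 h at room temperature, beta-lactamase reporter fluorescence was read.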

For experiment [12] the target is unchanged. Kind of experiment: qHTS assay to identify small molecule antagonists of the vitamin D receptor (VDR) signaling pathway (AID 743223; active = well fitted inhibition curve with a large enough effect in the signal ratio in the repeat runs, not every such curve was filed as active; the % refers to the signal ratio). A digest of the protocol: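 Reporter line VDR-bla; stimulus 1alpha,25-(OH)2 vitamin D3, 3 nM final; compound co-addition, 16 h 37C/5% CO2; LiveBLAzer B/G substrate 2 h RT; fluorescence intensity.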
Experiment [13] is described as follows: qHTS assay to identify small molecule agonists of the vitamin D receptor (VDR) signaling pathway - cell viability counter screen (AID 743224). Also: series mostly up to about 63 µM; nearly all actives have a fitted effect of over 50% in size. The procedure, abridged:
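VDR-bla cells were preincubated 4 h at 37C/5% CO2, then exposed to compounds for 16 h. After the 2 h room-temperature bla FRET read, CellTiter-Glo was added to the same wells and luminescence read after 30 min.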

Experiment [14] is described as follows: qHTS assay for small molecule activators of the heat shock response signaling pathway (AID 743210; active = well fitted activation curve with a large enough effect in the signal ratio in the repeat runs, with a control signal flat, not every such curve was filed as active; the % refers to the signal ratio;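 also: HeLa cells with beta-lactamase reporter driven by heat shock elements; series mostly up to about 63 µM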). A digest of the protocol: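 Reporter gene assay: HeLa cells stably bearing an HSE-bla construct, compound treatment 5 h at 37 C, LiveBLAzer substrate 2.5 h at RT, fluorescence intensity.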
For experiment [15], the target named is Peroxisome proliferator-activated receptor delta (Homo sapiens) (UniProt Q03181). In words: qHTS assay to identify small molecule agonists of the peroxisome proliferator-activated receptor delta (PPARd) signaling pathway (AID 743212; calls by dose curve). A digest of the protocol: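 A PPARd-bla HEK293H line with beta-lactamase under an Upstream Activator Sequence is treated with compounds at 37 C. Substrate loading for 2 h at room temperature precedes the fluorescence measurement.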

The nature of experiment [16]: qHTS assay to identify small molecule antagonists of the peroxisome proliferator-activated receptor delta (PPARd) signaling pathway - cell viability counter screen (AID 743213). Also: nearly all actives have a fitted effect of over 50% in size. The procedure, abridged:
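HEK293H PPARd UAS-bla cells, 5 h pre-incubation, compound + L165041 300 nM final, 17 h 37 C; B/G FRET substrate 2 h RT; then CellTiter-Glo 30 min RT, luminescence.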

Experiment [17] addresses Peroxisome proliferator-activated receptor delta (Homo sapiens) (UniProt Q03181). In words: qHTS assay to identify small molecule antagonists of the peroxisome proliferator-activated receptor delta (PPARd) signaling pathway (AID 743215; active = well fitted inhibition curve with a large enough effect in the signal ratio in the repeat runs, not every such curve was filed as active; the % refers to the signal ratio;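 also: cells stimulated with agonist L165041 at 300 nM final during compound exposure; series mostly up to about 62 µM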). The procedure, abridged:
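PPARd UAS-bla HEK293H cells were pre-incubated 5 h at 37 C, then given test compounds in DMSO plus agonist L165041 (300 nM final). After 17 h at 37 C, beta-lactamase FRET substrate was added; fluorescence read after 2 h at room temperature.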

Experiment [18] deals with Bile acid receptor (Homo sapiens) (UniProt Q96RI1). Kind of experiment: qHTS assay to identify small molecule antagonists of the farnesoid-X-receptor (FXR) signaling pathway (AID 743217; active = well fitted inhibition curve with a large enough effect in the signal ratio in the repeat runs, not every such curve was filed as active; the % refers to the signal ratio). A digest of the protocol: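 FXR-UAS-bla HEK 293T cells pre-incubated 5 h at 37 °C, then exposed to compounds with chenodeoxycholic acid (50 uM final) for 16 h at 37 °C. Beta-lactamase reporter read by LiveBLAzer B/G FRET substrate fluorescence after 2 h at room temperature.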

Experiment [19] can be described thus: qHTS assay for small molecule agonists of the antioxidant response element (ARE) signaling pathway (AID 743202; active = well fitted activation curve with a large enough effect in the signal ratio in the repeat runs, not every such curve was filed as active; the % refers to the signal ratio). A digest of the protocol: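 Compounds delivered in DMSO to ARE-bla HepG2 cells (2,000 cells/well, pre-incubated 5 h) and left 16 h at 37 C. LiveBLAzer B/G FRET substrate then added for 2 h at RT before fluorescence reading.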
Experiment [20] addresses Bile acid receptor (Homo sapiens) (UniProt Q96RI1). Kind of experiment: qHTS assay to identify small molecule agonists of the farnesoid-X-receptor (FXR) signaling pathway (AID 743220; active = well fitted activation curve with a large enough effect in the signal ratio in the repeat runs, not every such curve was filed as active; the % refers to the signal ratio). The procedure, abridged: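 Beta-lactamase reporter under UAS control in GeneBLAzer FXR HEK 293T cells (5000/well) measured with LiveBLAzer FRET substrate after 2 h at room temperature. Compound exposure lasted 16 h at 37C.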

Inconclusive results are not listed. Unmarked numbers belong to inactive results. Activity calls are given as the source filed them. Unless noted, calls follow the shape of the dose curve; as a rule, active = well fitted curve in the direction sought with a large enough effect in the repeat runs; inconclusive = weak or mixed curves; inactive = no such curve, though single readings can be large; an effect the other way counts as inactive or inconclusive.

Bile acid receptor (Homo sapiens), sequence (Q96RI1 whole entry, looked up): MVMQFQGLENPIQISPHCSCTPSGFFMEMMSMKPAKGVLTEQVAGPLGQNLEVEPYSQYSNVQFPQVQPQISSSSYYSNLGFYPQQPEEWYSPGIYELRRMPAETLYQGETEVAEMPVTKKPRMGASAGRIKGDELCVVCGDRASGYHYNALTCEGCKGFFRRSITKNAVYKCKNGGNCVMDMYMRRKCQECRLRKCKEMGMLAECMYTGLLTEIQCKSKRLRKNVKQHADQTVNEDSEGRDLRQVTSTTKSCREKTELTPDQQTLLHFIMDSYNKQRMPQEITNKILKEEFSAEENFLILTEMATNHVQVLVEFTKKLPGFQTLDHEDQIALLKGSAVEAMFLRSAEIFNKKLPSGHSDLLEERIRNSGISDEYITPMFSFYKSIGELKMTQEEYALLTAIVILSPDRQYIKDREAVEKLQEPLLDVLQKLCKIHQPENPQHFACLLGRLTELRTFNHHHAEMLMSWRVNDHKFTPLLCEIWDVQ
Peroxisome proliferator-activated receptor gamma (Homo sapiens), sequence (P37231 whole entry, looked up): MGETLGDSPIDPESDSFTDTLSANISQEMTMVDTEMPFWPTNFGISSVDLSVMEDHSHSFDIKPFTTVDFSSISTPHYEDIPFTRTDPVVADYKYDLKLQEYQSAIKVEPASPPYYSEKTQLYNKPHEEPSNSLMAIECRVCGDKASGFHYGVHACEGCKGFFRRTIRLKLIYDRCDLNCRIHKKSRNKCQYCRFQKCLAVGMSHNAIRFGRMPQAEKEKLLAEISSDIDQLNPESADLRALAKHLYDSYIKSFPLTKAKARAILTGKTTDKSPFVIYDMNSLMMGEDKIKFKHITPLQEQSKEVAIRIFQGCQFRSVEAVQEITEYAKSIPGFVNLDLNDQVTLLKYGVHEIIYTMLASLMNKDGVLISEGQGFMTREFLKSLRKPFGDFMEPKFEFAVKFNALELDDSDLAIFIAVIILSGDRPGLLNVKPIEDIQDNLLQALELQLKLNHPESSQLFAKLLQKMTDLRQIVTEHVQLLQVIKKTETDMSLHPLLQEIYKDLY
Vitamin D3 receptor (Homo sapiens), sequence (P11473 whole entry, looked up): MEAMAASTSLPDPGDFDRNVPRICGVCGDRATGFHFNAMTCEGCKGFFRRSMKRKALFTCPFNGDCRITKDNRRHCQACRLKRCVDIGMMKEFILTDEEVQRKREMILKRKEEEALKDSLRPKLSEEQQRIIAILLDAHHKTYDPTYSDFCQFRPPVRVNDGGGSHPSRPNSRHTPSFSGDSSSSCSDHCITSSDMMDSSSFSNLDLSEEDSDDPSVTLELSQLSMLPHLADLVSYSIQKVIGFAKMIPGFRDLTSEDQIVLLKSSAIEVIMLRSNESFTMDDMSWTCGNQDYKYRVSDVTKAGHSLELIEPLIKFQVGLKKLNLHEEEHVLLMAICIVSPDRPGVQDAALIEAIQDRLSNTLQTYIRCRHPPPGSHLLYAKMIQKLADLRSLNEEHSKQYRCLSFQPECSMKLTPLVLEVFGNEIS
Peroxisome proliferator-activated receptor delta (Homo sapiens), sequence (Q03181 whole entry, looked up): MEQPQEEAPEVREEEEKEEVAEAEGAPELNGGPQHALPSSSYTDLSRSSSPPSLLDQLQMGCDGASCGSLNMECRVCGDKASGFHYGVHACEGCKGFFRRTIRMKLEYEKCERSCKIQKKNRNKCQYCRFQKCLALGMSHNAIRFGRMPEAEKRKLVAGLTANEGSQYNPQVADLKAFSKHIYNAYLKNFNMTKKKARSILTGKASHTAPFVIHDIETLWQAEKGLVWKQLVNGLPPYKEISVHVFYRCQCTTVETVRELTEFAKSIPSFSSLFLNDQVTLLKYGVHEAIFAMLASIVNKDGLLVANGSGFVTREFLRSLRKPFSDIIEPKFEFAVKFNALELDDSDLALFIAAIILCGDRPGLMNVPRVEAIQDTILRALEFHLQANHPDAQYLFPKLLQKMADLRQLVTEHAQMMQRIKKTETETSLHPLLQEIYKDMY
Aryl hydrocarbon receptor (Homo sapiens), sequence (P35869 whole entry, looked up): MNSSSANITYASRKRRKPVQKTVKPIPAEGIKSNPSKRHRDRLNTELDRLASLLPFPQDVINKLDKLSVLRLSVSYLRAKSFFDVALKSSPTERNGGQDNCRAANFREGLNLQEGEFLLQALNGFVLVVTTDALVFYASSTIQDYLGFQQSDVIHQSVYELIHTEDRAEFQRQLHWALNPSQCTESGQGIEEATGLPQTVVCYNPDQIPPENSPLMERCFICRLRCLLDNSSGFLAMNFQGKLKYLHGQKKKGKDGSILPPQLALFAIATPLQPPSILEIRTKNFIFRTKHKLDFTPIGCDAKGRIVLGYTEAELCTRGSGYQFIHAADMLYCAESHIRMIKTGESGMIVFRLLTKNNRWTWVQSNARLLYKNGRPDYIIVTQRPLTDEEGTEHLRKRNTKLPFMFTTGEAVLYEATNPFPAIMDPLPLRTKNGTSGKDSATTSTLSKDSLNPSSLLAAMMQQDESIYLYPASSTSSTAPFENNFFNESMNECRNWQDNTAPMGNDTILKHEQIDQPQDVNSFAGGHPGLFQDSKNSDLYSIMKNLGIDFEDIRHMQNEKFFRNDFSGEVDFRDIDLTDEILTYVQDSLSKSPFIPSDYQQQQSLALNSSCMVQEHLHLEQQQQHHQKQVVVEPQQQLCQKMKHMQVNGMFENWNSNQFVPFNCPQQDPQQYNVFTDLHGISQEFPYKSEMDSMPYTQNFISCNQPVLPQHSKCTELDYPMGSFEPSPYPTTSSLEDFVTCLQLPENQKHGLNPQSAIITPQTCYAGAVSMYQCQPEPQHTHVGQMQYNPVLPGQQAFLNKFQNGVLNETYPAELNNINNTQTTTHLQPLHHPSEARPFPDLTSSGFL

`O=[N+]([O-])c1ccc(/C=N\O)o1`: the Potency result in [1], in experiment [2], in [3] and in experiment [4] was “inactive” each time. The molecule was called inactive in experiment [5], in experiment [6], in experiment [7], in experiment [8], in [9] and in [10]. Also, the molecule was classed as inactive in experiment [11], in [12] and in experiment [13].
For `O=C1c2ccccc2C(=O)c2cc(O)ccc21`, in experiment [1], the Potency was 61.2 µM (active). Besides, the Potency entry in [2], in experiment [3] and in experiment [4] was “inactive” throughout. Moreover, the call in experiment [5], in experiment [6], in experiment [7], in experiment [14], in [8] and in [15] was inactive. Also, the call in experiment [16], in experiment [17], in experiment [9], in experiment [10], in experiment [11] and in experiment [12] was inactive. Also, the molecule was classed as inactive in experiment [13].
As to `Nc1ccncc1N`, in [1], the Potency was 2.66 µM (active). In addition, the Potency result in experiment [2], in experiment [3] and in [4] was “inactive” each time. Besides, the molecule was classed as inactive in experiment [5], in [6], in [7], in experiment [14], in experiment [8] and in [15]. For the same molecule, the molecule was called inactive in [17], in experiment [18], in [9], in [10], in experiment [11] and in experiment [12]. For the same molecule, the call in [13] was inactive.
With `CCCCCCC#CC(=O)OC`, the Potency entry in experiment [1], in experiment [2], in experiment [3] and in [4] was “inactive” in each case. The call in experiment [5], in [7], in experiment [14], in [8], in [15] and in [16] was inactive. The molecule was called inactive in experiment [17], in experiment [10] and in [13].
Regarding `O=Cc1cccc(Br)c1`, the Potency entry in experiment [1], in [2], in [3] and in experiment [4] was “inactive” throughout. Also, the result in experiment [5], in [6], in [7], in experiment [14], in [8] and in [15] was inactive. For the same molecule, the call in experiment [17], in experiment [18], in experiment [9], in experiment [10], in experiment [11] and in experiment [12] was inactive. In addition, the outcome in [13] was inactive.
As to `CCN1C=CN(C)C1C` (centres undefined), the Potency result in experiment [1], in experiment [2], in experiment [3] and in experiment [19] was “inactive” each time. The result in [5], in [6], in [7], in experiment [14], in [8] and in experiment [15] was inactive. The call in [16], in [17], in experiment [9], in experiment [10] and in experiment [13] was inactive.
With `O=CN(CCO)CCO`, the Potency result in experiment [1], in experiment [2], in experiment [3] and in [4] was “inactive” in each case. Also, the call in experiment [5], in experiment [6], in experiment [7], in experiment [14], in experiment [8] and in [15] was inactive. Also, the outcome in [17], in [9], in experiment [10], in experiment [12] and in experiment [13] was inactive.
For the molecule `O=S(=O)(O)c1cc(O)c(O)c(S(=O)(=O)O)c1`, the Potency entry in [1], in experiment [2], in experiment [3] and in experiment [4] was “inactive” throughout. Further, the result in experiment [5], in experiment [6], in experiment [7], in experiment [14], in experiment [8] and in experiment [15] was inactive. For the same molecule, the outcome in experiment [16], in experiment [18], in experiment [9], in experiment [20], in [10] and in experiment [11] was inactive. For the same molecule, the call in experiment [13] was inactive.

Source of the values: PubChem BioAssay (Tox21).
